AID inh – inhibitors of human activation induced cytidine deaminase. Q9GZX7. Potency, µM (highest dose often 115 µM), actives largely listed as inhibitors. hit rate 0.32% among 91,000. AID deamination FRET fluorescence, UDG-coupled, 4 h; further: nearly all actives have a fitted effect of over 25% in size
Target sequence (Q9GZX7 whole entry, looked up): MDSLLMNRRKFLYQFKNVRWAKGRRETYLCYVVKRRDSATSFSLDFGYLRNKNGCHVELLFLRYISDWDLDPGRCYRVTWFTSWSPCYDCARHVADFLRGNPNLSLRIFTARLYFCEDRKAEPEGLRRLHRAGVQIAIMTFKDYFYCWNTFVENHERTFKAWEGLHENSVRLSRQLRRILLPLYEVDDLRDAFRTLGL
UDG counter – blocks uracil-DNA glycosylase in AID counter-screen; FRET deamination/UDG coupled assay, UDG read, 4 h; Potency, µM (titrated, usually from 115 µM), inactives show at the highest dose activity change, negative = inhibition, hits mostly inhibitors; hit rate 0.14% among 91,000; further: nearly all actives have a fitted effect of over 65% in size
* = called active by the depositor; i = inactive; ? = inconclusive; [ ] = dose if it differs, or a comment. In the library only some 0.47% were active in any assay of this set; here they are far more common. The call rests on the fitted dose curve; in most records, active means well fitted curve in the direction sought with a large enough effect; inconclusive means small, poorly fitted or top-dose-only effect, or another doubt; inactive means no such curve, though single readings can be large; an effect the other way counts as inactive or inconclusive. On the % scale 0 is the no-effect control and ±100 the full control effect; potency means the concentration at half of the fitted maximal effect.

SMILES | AID inh | UDG counter
COc1cc(C(c2c(C)[nH][nH]c2=O)c2c(C)[nH][nH]c2=O)ccc1OC(=O)c1cccc(C)c1 | 22µM* | -10%
CC(Sc1nc(-c2ccco2)nc2ccccc12)C(=O)N(C(C)C)C(C)C (configuration not stated) | i | -15%
Cc1ccc(NCc2cc3ccccc3[nH]c2=O)cc1C | i | 4%
CCNC(=O)N(Cc1nc(-c2ccc(C)cc2)no1)C1CCCCC1 | i | -8%
Cc1ccc(C)c(N2CCN(CCCNC(=O)c3ccc4nc(N5CCCCC5)sc4c3)CC2)c1 | 40µM* | -11%
COc1ccccc1-n1c(SCC(N)=O)nc2c(c1=O)C1(CCCCC1)Cc1ccccc1-2 | i | -11%
CCN(CC)C(=O)c1sc2c(c1C)c(=O)n(-c1ccc(C)c(C)c1)c(=O)n2Cc1cc(=O)n2ccccc2n1 | i | -12%
Cc1ccc(Cl)cc1N1CCN(C(=O)C2CCN(Cc3nc(-c4ccc(Cl)cc4)oc3C)CC2)CC1 | ? | 89µM*
COc1cccc(CNC(=O)c2cc3cc(OC)ccc3[nH]2)c1 | i | -3%
Cc1ccc(CSC2=Nc3ccccc3C3=NC(CCC(=O)NCc4cccs4)C(=O)N23)c(C)c1 (configuration not stated) | i | 18%
COc1ccc(CNC(=O)Nc2ccc3c(c2)N(C)C(=O)c2ccccc2S3)cc1OC | 89µM* | 4%[57.5 µM]
COc1ccc(-n2c(Cc3ccccc3)nnc2SCc2nc(-c3ccccc3C)no2)cc1 | 32µM* | -29%
O=C1Cc2cc(S(=O)(=O)N3CCCCC3)cc3c2N1CCC3 | ? | 89µM*
COc1cc2c(=O)c(C(=O)c3ccc(C)c(C)c3)cn(Cc3ccc(F)cc3)c2cc1OC | 45µM* | -20%
Cc1ccc(NC(=O)c2cccc(NC(=O)NC(C)C)c2)cc1Cl | i | 0%
COc1ccc(OC)c(/C=C(\C#N)c2nc3ccccc3c(=O)[nH]2)c1 | 79µM* | 48%
CN(Cc1ccccc1)c1oc(COc2ccc(F)cc2)nc1C#N | i | -8%
CCCCSCCCNC(=O)C1CCN(Cc2nc(-c3ccc(CC)cc3)oc2C)CC1 | ? | 89µM*
O=C1Nc2cc(C(=O)N3CCN(c4ccccc4)CC3)ccc2N2CCCCC12 (configuration not stated) | i | -6%
COc1cc(NC(=O)COCc2cc(-c3ccc4c(c3)OCO4)on2)cc(OC)c1 | i | ?
C=CCNC(=O)NC(=O)CNc1cc(C(F)(F)F)cc(C(F)(F)F)c1 | i | 2%
Cc1ccc(Cl)cc1N1CCN(CCCNC(=O)c2ccc3nc(N4CCCCC4)sc3c2)CC1 | ? | -4%
Cc1ccc(CSC2=Nc3ccccc3C3=NC(CC(=O)NC4CCCCC4)C(=O)N23)c(C)c1 (configuration not stated) | i | 10%
CC(=O)N1CCc2c(sc3nc(SCC(C)C)n(-c4ccc(C)c(Cl)c4)c(=O)c23)C1 | 25µM* | 79µM*
Cc1cccc(N2CCN(C(=O)C(C)n3nc(C)n4c(cc5occc54)c3=O)CC2)c1C (configuration not stated) | ? | -18%
SMILES | AID inh | UDG counter
N#CC1=C(n2cccc2)N(c2ccc(Br)cn2)C2=C(C(=O)CCC2)C1c1cccc(C(F)(F)F)c1 (configuration not stated) | i | -14%
O=C(c1ccc(Cl)cc1Cl)C(Br)C(O)C(Cl)(Cl)Cl (configuration not stated) | i | -1%
CN1CCN(CCNC(=O)c2cnn(-c3cccc(Cl)c3)c2C2CCN(C(=O)OC(C)(C)C)CC2)CC1 | i | -16%
Cc1cc(-c2nnc(CSc3nc4ccc(Cl)cc4[nH]3)o2)c(C)o1 | i | 2%
CCCCOc1ccc(C(=O)N(Cc2ccc(C(C)C)cc2)C2CCS(=O)(=O)C2)cc1 (configuration not stated) | 25µM* | -10%
CNC(=O)C(C)OC(=O)c1nc(-c2ccccc2)oc1C (configuration not stated) | i | 3%
ClCC(Cl)C[n+]1cccc2ccccc21 (configuration not stated) | i | -7%
CCN(CC)C(=O)CSc1nc(-c2ccc(C)cc2)nc2c1Cc1c(CO)cnc(C)c1O2 | 45µM* | 5%
CCCCN(CCCC)CCNC(=O)c1cn(CC)c2ccc(S(=O)(=O)N3CCc4ccccc4C3)cc2c1=O | 28µM* | ?
O=C(Cc1n[nH]c(=O)c2ccccc12)Nc1ccc(S(=O)(=O)N2CCCC2)cc1 | 40µM* | -19%
CC(Oc1ccc(C(=O)c2ccccc2)cc1)C(=O)N1CCc2ccccc21 (configuration not stated) | i | 79µM*
CCCN(C(=O)CCc1nc(-c2ccc(OC)cc2)no1)c1ccccc1F | 40µM* | -17%
CCn1cc(C(=O)NCCc2ccccc2)c(=O)c2cc(S(=O)(=O)N3CCc4ccccc4C3)ccc21 | ? | -14%
CNC(=S)N/N=C(/C)c1ccccn1 | i | 6%
COc1cccc(CNC(=O)c2oc3c(c2C)-c2nn(Cc4cccc(Cl)c4)cc2CC3)c1OC | 79µM* | -16%[57.5 µM]
COc1cc(C2CC(=O)Nc3nc(N4CCCCC4)sc32)ccc1OCC(N)=O (configuration not stated) | 22µM* | -17%
CCc1nn(C(C)C(=O)N2CCN(c3cccc(C(F)(F)F)c3)CC2)c(=O)c2cc3occc3n12 (configuration not stated) | 32µM* | -15%
COCCSc1nnc(-c2ccc(Cl)cc2)n1-c1ccc(OC)cc1 | i | -5%
CC1CCCN(C(C)C(=O)N(C)CC(=O)Nc2ccccc2C(F)(F)F)C1 (configuration not stated) | i | 8%
CC(N)(C(=O)O)c1ccccc1 (configuration not stated) | i | -6%
COc1ccc(-c2coc3cc(OCC(=O)NCc4ccc(F)cc4)ccc3c2=O)cc1OC | i | 0%
Cc1ccc(-c2nc3c(c(SCC(=O)N(C)c4ccccc4)n2)Cc2c(CO)cnc(C)c2O3)cc1 | ? | 3%
N#CC1=C(N)OC2=C(C(=O)CC(c3ccccc3)C2)C1c1cccc(Cl)c1 (configuration not stated) | i | -8%
CCCNC(=O)c1cnn2c(C)c(Cc3c(C)cc(C)cc3C)c(C)nc12 | 40µM* | -10%
Cc1nc2c(C(=O)NCCc3ccccc3)c[nH]n2c(=O)c1Cc1ccc(F)cc1Cl | i | -7%
SMILES | AID inh | UDG counter
CN(C(=O)C1CCN(c2ncnc3c2nc2n3CCCCC2)CC1)c1ccccc1F | i | 2%
Cc1c(-c2cccs2)nc2ccccc2c1-c1ccccc1 | i | -5%
CN(C)C(=O)COC(=O)CCc1c[nH]c2ccccc12 | i | -2%
O=C(O)c1cccc2c1C(=O)C(CC1CCCO1)N2 (configuration not stated) | i | -5%
C=Cc1ccc(CSc2nc(-c3ccc(Cl)cc3)nc3c2Cc2c(CO)cnc(C)c2O3)cc1 | i | -9%
Cc1ccc(CC(=O)N(Cc2nc(-c3ccccc3)no2)C2CCCCC2)cc1 | i | 79µM*
N#CC1=C(N)n2ncnc2NC1c1ccccc1Cl (configuration not stated) | i | -2%
Cc1nc2c(C(=O)NCc3ccccc3)cnn2c(C)c1Cc1ccc(F)cc1 | ? | -22%
c1ccc(-n2nnnc2CNc2cccc3c2CCCC3)cc1 | i | 0%
COc1ccc2c(c1)Cc1sc(NC(=O)c3cccc(Cl)c3)nc1-2 | i | -10%
O=C(OCCOc1ccccc1)c1ccccc1C(=O)c1ccc(Cl)cc1 | i | 8%
CC(C)CNC(=O)NC(=O)COC(=O)c1ccc2c(=O)n3c(nc2c1)CCCCCC3 | i | 1%
